From PubChem BioAssay
Most compounds without a hit are left out; they make up all but 21% or so of the library.
CHX counter – affects cycloheximide protein synthesis inhibition readout, counter-screen; cell reporter, cycloheximide protein synthesis inhibition counterscreen; max response, %; 300,000 compounds, 12% hits; AID 2314; in the data active means max response mostly above about 13%, no sharp cut-off; inactive means mostly below about 14%; further: read at 38.3 µM for the half of the compounds with a filed dose
Giardia FBPA inh – Giardia lamblia aldolase inhibition; A8B2U2; purified Giardia FBPA; Potency, µM (top dose mostly 59.6 µM), usual class: inhibitors; 290,000 compounds, 0.71% hits; further: nearly all actives have a fitted effect of over 55% in size
Target sequence (A8B2U2 whole entry, looked up): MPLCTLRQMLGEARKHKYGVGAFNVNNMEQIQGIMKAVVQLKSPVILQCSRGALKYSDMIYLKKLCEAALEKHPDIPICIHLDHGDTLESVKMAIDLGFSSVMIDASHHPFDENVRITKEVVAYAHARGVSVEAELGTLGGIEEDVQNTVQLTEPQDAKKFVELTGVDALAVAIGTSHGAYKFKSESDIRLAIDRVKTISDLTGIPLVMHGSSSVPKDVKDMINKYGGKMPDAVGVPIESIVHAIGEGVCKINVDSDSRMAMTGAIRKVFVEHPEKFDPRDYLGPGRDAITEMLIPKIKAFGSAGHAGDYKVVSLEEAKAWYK
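Giardia FBPA (40 nM reagent) was preincubated 10 min at RT with compound (up to 57.5 uM final), then substrate plus GAPDH/TPI/NAD/arsenate coupling system with diaphorase/resazurin was added; resorufin fluorescence (525/598 nm) was read after 20 min.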
Shiga inhibitor – inhibitors of Shiga toxin in Vero cells; Vero cells, Shiga toxin protein synthesis inhibition reporter; 290,000 compounds, 9.2% hits; AID 2315; inhibition, % at 38.7 µM; in the data active means inhibition mostly above about 28%, no sharp cut-off; inactive means mostly below about 43%
NS1 function inh – blocks influenza NS1 protein function | Potency, µM (doses to about 46.1 µM) | 270,000 compounds, 0.4% hits | AID 2326; calls by dose curve; further: actives are rising curves; nearly all actives have a fitted effect of over 50% in size
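Recovery from NS1-induced slow growth read by OD600 in budding yeast switched to galactose assay medium (pH 6.0, -URA) at 1:100 dilution. Compound 23 nl per well; the matching strain lacking NS1 serves as control.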
Pf growth 48h – P. falciparum growth inhibition at 48 hours (one generation); P. falciparum luciferase growth in erythrocytes, 48 h; Potency, µM (top dose mostly 28.7 µM), hits mostly inhibitors; 310,000 compounds, 5.9% hits
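Erythrocytes infected with P. falciparum carrying an integrated firefly luciferase reporter (2% hematocrit, 0.1% parasitemia final) were exposed to compounds in RPMI 1640 with 0.5% Albumax at 37 C, 5% CO2. Growth inhibition was scored as reduced luminescence.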
Pf growth 96h – P. falciparum growth inhibition at 96 hour, primary screen for plastid delayed-death inhibitors | Potency, µM (doses to about 28.7 µM), most hits filed as inhibitors | P. falciparum luciferase reporter growth, 96 h | 320,000 compounds, 6.9% hits
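Erythrocytes infected with luciferase-expressing P. falciparum were dispensed at 2% hematocrit and 0.05% parasitemia (final), then incubated with compounds 96 hours at 37 C in 5% CO2. Luminescence after detection reagent addition reported growth.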
Large screens that a line does not name were inactive; ! = not active in a repeat. Unless noted, the call rests on the fitted dose curve; in most records, active means well fitted curve in the direction sought with a large enough effect; inconclusive means small, poorly fitted or top-dose-only effect, or another doubt; inactive means no such curve, though single readings can be large; an effect the other way counts as inactive or inconclusive.

O=C(CSc1nc2ccccc2s1)N1c2ccccc2Sc2ccccc21	Pf growth 48h inconclusive
O=C(COc1ccc(Br)cc1CNCCCN1CCOCC1)Nc1ccccc1	Pf growth 48h 3.7µM, Pf growth 96h 2.9µM
CCn1nnc2c(=O)oc3ccccc3c21	Pf growth 96h 4.15µM (no result: NS1 function inh)
Cc1ccc(NCC(=O)N/N=C\C(Br)=C\c2ccccc2)cc1	none (no result: Pf growth 48h)
O=C(COC(=O)c1ccc(S(=O)(=O)N2CCOCC2)cc1)NCc1cccs1	none (no result: NS1 function inh)
Cc1oc(-c2cc3c(cc2Cl)OCO3)nc1CN1CCCC1c1ccc(F)cc1 (centres undefined)	Pf growth 48h inconclusive
Cc1cn([C@H]2C=C[C@@H](CO)O2)c(=O)[nH]c1=O	CHX counter 52!, Shiga inhibitor 162!, Pf growth 96h inconclusive
CCOc1ccc(CCNC(=O)c2cccs2)cc1OCC	Pf growth 48h inconclusive
C=C(C)CN(CC)C(=O)CCc1nnc(CCc2c[nH]c3ccccc23)o1	none
Cc1cccc(C)c1OCc1cc(C(=O)N2CCCC2c2nonc2C)no1 (centres undefined)	Pf growth 48h inconclusive (no result: Giardia FBPA inh)
CC(=O)c1ccc(NC(=O)Nc2ccc3c(c2)nc(C)n3C)cc1	CHX counter 34, Shiga inhibitor 81, Pf growth 48h inconclusive
O=S(=O)(c1ccc(F)cc1)N(CCO)CC(O)Cn1c2ccccc2c2ccccc21 (centres undefined)	Pf growth 48h 15µM, Pf growth 96h inconclusive
CC1=CC(=Nc2c(C)n(C)n(-c3ccccc3)c2=O)C=CC1=O	Giardia FBPA inh 3.5µM, NS1 function inh inconclusive, Pf growth 48h inconclusive, Pf growth 96h inconclusive
S=c1[nH]cnc2scc(-c3ccccc3)c12	Pf growth 48h inconclusive, Pf growth 96h 0.33µM
O=C(c1cc(COc2ccc(F)cc2Cl)on1)N1CCCCCCC1	CHX counter 32, Shiga inhibitor 40, Pf growth 96h inconclusive
Cc1cc(C(=O)Nc2cccc(NC(=O)c3ccco3)c2)ccc1[N+](=O)[O-]	CHX counter 19, Shiga inhibitor 27, Pf growth 96h inconclusive (no result: Giardia FBPA inh)
CCc1cc(-c2n[nH]c(C)c2-c2nc(C)cs2)c(O)cc1OC	Giardia FBPA inh inconclusive, Pf growth 48h inconclusive
Cc1cccc(OCC(=O)Nc2nnc(S(=O)(=O)N3CCCCC3)s2)c1	Giardia FBPA inh inconclusive, Pf growth 96h 7.4µM
O=S(=O)(Nc1nc2ccccc2nc1Cl)c1ccc(Cl)cc1	none
COc1cc(OC)c(C(=O)OCC(=O)Nc2ccccc2Cl)cc1OC	none
COc1ccc(S(=O)(=O)N(CC(=O)NCc2ccccn2)c2ccc(Cl)cc2)cc1	Giardia FBPA inh inconclusive, Pf growth 48h 10µM
CCN1C(=O)C(CC(=O)Nc2ccc(F)cc2)N(Cc2cccs2)C1=S (centres undefined)	Pf growth 48h 10.4µM
COc1ccc(NC2CCCN(C(=O)c3ccc(C(C)=O)s3)C2)cc1 (centres undefined)	none
CCOC(=O)C1(Cc2ccccc2C)CCCN(C(=O)c2ccc3nccnc3c2)C1 (centres undefined)	Pf growth 48h 13µM
NC(=O)c1cnn2c(C(F)(F)F)cc(-c3ccc(F)cc3)nc12	Pf growth 48h inconclusive, Pf growth 96h inconclusive
Cc1ccc(OCCC(=O)OC(C)C(=O)NC2CC2)cc1 (centres undefined)	Pf growth 48h inconclusive (no result: CHX counter, Giardia FBPA inh, Shiga inhibitor, NS1 function inh)
COc1ccc(NC(=O)c2cc3ccccc3cc2O)cc1	CHX counter 33.4, Giardia FBPA inh inconclusive, Shiga inhibitor 62.3, Pf growth 48h inconclusive, Pf growth 96h 8.28µM
O=C(Nc1ccccc1)OCc1cnc(Cl)s1	none
COc1cc(-c2noc(C3CCCN(C(=O)c4c(F)cccc4F)C3)n2)cc(OC)c1OC (centres undefined)	Pf growth 48h inconclusive (no result: Shiga inhibitor)
COc1cc(OC)cc(C(=O)NC(C(=O)Nc2ccc(N3CCOCC3)cc2)C(C)C)c1 (centres undefined)	Pf growth 48h inconclusive (no result: CHX counter, Giardia FBPA inh, Shiga inhibitor, NS1 function inh)
CC(C)c1cc(Nc2cccc(O)c2)cc(C(C)C)c1O	Pf growth 48h inconclusive, Pf growth 96h 12µM
CC(C)CN1CCC(Oc2cccc(C(=O)NCCc3ccccc3)c2)CC1	CHX counter 27, Shiga inhibitor 60
COCC1=Cc2cc3c(cc2C(C(C(=O)OC)C(=O)OC)N1C(=O)OC)OCO3 (centres undefined)	none (no result: CHX counter, Shiga inhibitor, NS1 function inh, Pf growth 48h, Pf growth 96h)
O=C(O)CCn1nc(-c2ccc(F)cc2)cc(Cc2ccccc2)c1=O	Pf growth 96h inconclusive
Cc1ccc(-c2nc3ncccc3n2O)cc1	none
Cc1ccc(C(C(=O)NC2CCCC2)N(Cc2ccco2)C(=O)CCC(=O)Nc2cc(C)on2)cc1 (centres undefined)	Pf growth 48h inconclusive, Pf growth 96h 13µM
Cc1ccc(CNc2cnccn2)cc1	Shiga inhibitor 27
COc1cc(C(=O)Nc2ccc(S(=O)(=O)Nc3cc(C)nc(C)n3)cc2)cc(OC)c1OC	none (no result: NS1 function inh)
CCN(CC)S(=O)(=O)c1ccc2nc(NC(=O)c3ccco3)sc2c1	CHX counter 29.0, Shiga inhibitor 77.6 (no result: NS1 function inh)
CCCCc1ccc(NC(=O)NCc2ccccn2)cc1	CHX counter 15, Pf growth 96h inconclusive
CC(=O)OCC(=O)c1ccc2ccn(C(C)=O)c2c1	CHX counter 25, Pf growth 96h 10µM
CC(=O)N1Cc2ccccc2CC1C(=O)NCc1ccccc1F (centres undefined)	none
CN(C)CCCN(C(=O)c1ccc2c(c1)CCCC2)c1nc2ccc(Cl)cc2s1	Pf growth 48h 8.28µM, Pf growth 96h 1.85µM
C=C(C)C(O)/C=C/c1cccc(OC)c1 (centres undefined)	none (no result: CHX counter, Shiga inhibitor, NS1 function inh, Pf growth 48h, Pf growth 96h)
Nc1nc(SCC(=O)NCCc2ccccc2)[nH]c(=O)c1-c1ccccc1	none
Cc1nn(Cc2ccc(Cl)cc2)c(C)c1NC(=O)CSc1n[nH]c(C)c1[N+](=O)[O-]	Pf growth 96h 13µM
O=[N+]([O-])c1cccc(-c2ccc(/C=N/NC(=S)Nc3ccccc3)o2)c1	CHX counter 14, Pf growth 48h inconclusive
NCCc1c(-c2ccccc2)n(-c2ccccc2)c2ccccc12	Pf growth 48h 15µM, Pf growth 96h inconclusive (no result: NS1 function inh)
O=C(Nc1nnc(-c2ccc3c(c2)CCCC3)o1)c1ccc(Cl)cc1Cl	Giardia FBPA inh inconclusive
O=[N+]([O-])c1ccc(/C=N/Nc2ccc3ccccc3c2)o1	CHX counter 58, Shiga inhibitor 126
CC[n+]1c(/C=C/c2c[nH]c3ccccc23)ccc2cc(C)ccc21	Pf growth 48h inconclusive (no result: NS1 function inh)
BrC(=C\c1ccccc1)/C=N/Nc1nc(N2CCOCC2)nc(N2CCOCC2)n1	Pf growth 48h 7.38µM, Pf growth 96h inconclusive
COc1ccc(N2C(=O)NC(NS(=O)(=O)c3ccccc3)(C(F)(F)F)C2=O)cc1 (centres undefined)	none
COc1ccccc1N/N=C/c1ccc2c(c1)OCO2	CHX counter 39
